Paper PMC12136788
Changes are numbered by the printed parent chain. In all, about 24,000 sequences were measured (“enrichment r”: median about 0.99, highest 2% from about 3.7 on). What follows is part of a selection rich in the highest values, with near analogues and random picks from the rest.

T1: UNK ZnF1-3 (human, UniProt Q9C0B0 31-174)
T1 sequence: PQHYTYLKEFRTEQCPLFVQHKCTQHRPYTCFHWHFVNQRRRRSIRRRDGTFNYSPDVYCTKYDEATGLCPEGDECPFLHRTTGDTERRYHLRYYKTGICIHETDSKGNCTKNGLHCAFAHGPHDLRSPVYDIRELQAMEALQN

B1: chr14:92628060:92628061:+_ENSG00000165934_ENST00000298875|hu_hu|motif|central (ssRNA)
RNA: GGGAGUUCUACAGUCCGACGAUCUUGACAUCAUGUCCUUUAUACAAUGGCAUAUUGUUCAUAUAAAAGGUCUCUUAUCCGGUAAAAAUCUUGACAAAGGCAGCCUUCUAAUCCAAUGCGUCCAGUUUCCGUUCUGCGGACUGCCAACAGAGGAUUGAGCAUCA
B2: chr17:32333828:32333829:-_ENSMUSG00000024002_ENSMUST00000121285|mus_mus|FALSE|FALSE (ssRNA)
RNA: GGGAGUUCUACAGUCCGACGAUCUACAGUACAGCCACAGUCACACACUACCCACAGCGCAGUGGGAGCCGCCGCUCACUGAGGAGACGAUCACACCAUUUGGAGAUAAGCAGUGCCACUGUGUCUGAGGAGAAGAGAGUUAAACAACAGAGGAUUGAGCAUCA
B3: chr17:88387627:88387628:+_ENSMUSG00000005370_ENSMUST00000005503|mus_hu|motif|central (ssRNA)
RNA: GGGAGUUCUACAGUCCGACGAUCAAAAUCAUCUCCAAAAAAAGUCUUCGUAAUGCAAGGAUGGCGUGAUCCUUUAAGCUCGGAGAAGGGGGGGGUAUCUUCCGGCAACAGAAUUACUGGGCGACACAUAGGACCAUCACCCCCCAACAGAGGAUUGAGCAUCA
B4: chr8:26941818:26941819:-_ENSMUSG00000031575_ENSMUST00000166078|mus_mus|FALSE|FALSE (ssRNA)
RNA: GGGAGUUCUACAGUCCGACGAUCACUAGCAGACACAGCACUGCUUUGUUUCUGGUUGUCAUAAGCAGGACCAAUAUUACUAAGAUCCUGAUCCAAAAGUCCAAACUUGGGGUAAUCUUCUUCUGGGUCUUUGCUUCCUGGGUCCAACAGAGGAUUGAGCAUCA
B5: chr1:163117127:163117128:-_ENSG00000143248_ENST00000313961|hu_mus|hu_hu_hu_mus_False|58_98 (ssRNA)
RNA: GGGAGUUCUACAGUCCGACGAUCUGCUACAAAGGAUGGAGGAAAUAUCACAGGGCAACUUUUGGAAGCCUGACCAGAUUACUACUUGAUUAGCUCCUUAUAAAAUUCAGAGCGCACAAAGCGGGGCAGAGAAUCCUUCUCCAUCAACAGAGGAUUGAGCAUCA
B6: chr18:90710673:90710674:+_ENSMUSG00000024614_ENSMUST00000025515|mus_mus|motif|central (ssRNA)
RNA: GGGAGUUCUACAGUCCGACGAUCACCUAAUAAAAAUUCUGAAAUUAGCUAAAAUGAAGGCAUCAAAAUUAACAAAUGAUCGGUAGUAAACAUUAUCACAAAAUACCCACUCUUAGACACGACUGCAUUCUGAUGAAAGAUGCGCAACAGAGGAUUGAGCAUCA
B7: chr2:176857141:176857142:-_ENSG00000144320_ENST00000272748|hu_mus|motif|central (ssRNA)
RNA: GGGAGUUCUACAGUCCGACGAUCUUUUUGCAAUCUCUGAUUUUUUUCUCUAAAUUCUUCCAAUGCUUGAAUUUCCUUAUCGGUAUUUUCUAGAACUUCUACUGUUGAAGGUUUUGCCCUCCAUCGAGAAAAUAAUCCACCCAUCAACAGAGGAUUGAGCAUCA
B8: 47141246_47141366_1218_CDS_ENSMUSG00000038291_ENSMUST00000170416|mouse|control|control (ssRNA)
RNA: GGGAGUUCUACAGUCCGACGAUCUUCUUCCUCACGCAUGAGCUUCUCAUACAGGUCGCUGACGAGGAAGGAGGGGUAAUACCGCUCCCUCAGCACCUCGGACACAUCGGCUUGGAUUUUGCUGAACACCUCGAUGCCUCUGUUCAACAGAGGAUUGAGCAUCA
B9: chr17:26875717:26875718:-_ENSG00000109103_ENST00000335765|hu_mus|FALSE|FALSE (ssRNA)
RNA: GGGAGUUCUACAGUCCGACGAUCACGGAUCUUGAACCUGACGAAGUCAAUCUUGUAGAUAUUUUCCUCAGGGGAGCACAGGUAGUCACCCGUGAUCCGCUGCAGCCCCAGCACAUCCUCCGGCCCGAUGGGCUGCUUGCCCUGCAACAGAGGAUUGAGCAUCA
B10: 230825810_230827160_2020_CDS_ENSG00000135775_ENST00000366669|human|control|control (ssRNA)
RNA: GGGAGUUCUACAGUCCGACGAUCGUUUAAUACAUCUGACACGGUUUCAUAGUACUUAUGAGUGCUUUCACUGAGAGUGCCUUCUAGCCACUGCUGAAUUAUUGCUUGUUUGAGCUUAUCCUUGUGUCCGCUCUGAAGCUGGAACAACAGAGGAUUGAGCAUCA
B11: chr2:242098653:242098654:+_ENSG00000115685_ENST00000406106|hu_mus|FALSE|FALSE (ssRNA)
RNA: GGGAGUUCUACAGUCCGACGAUCAUCAUAGAGAUCCAGUUCUCGAAGACUCUGCAGUUCUUCCAGGUUUUCAAUGCAUUUAAUUAGGUUUUGACGAAGGCAGAGUGACUUCACUUUCUUUAGCACCUCCAAGCCUUCAAUCUUCAACAGAGGAUUGAGCAUCA
B12: chr15:85259290:85259291:-_ENSG00000140612_ENST00000559729|hu_mus|FALSE|FALSE (ssRNA)
RNA: GGGAGUUCUACAGUCCGACGAUCAUUUAGGACUUGGUAGUACAGCUGCCUCUUGUUCAUCCGCCGCACAUCGUCUAGAAAGUCUAGAGACAGCAUGGUGAGAUGGAGAGCGCGACAACUAGCAGCCAAGAGGGCGCGAUAGAACAACAGAGGAUUGAGCAUCA
B13: chr13:107772667:107772668:-_ENSMUSG00000021693_ENSMUST00000022204|mus_hu|motif|central (ssRNA)
RNA: GGGAGUUCUACAGUCCGACGAUCCAUUUCAUUAGGAGCUGAGUCAUCAAAGGCAUAAUCAAAACGAAAUGUUUGGUUUUCGGGGUACCUUGUUAAAUCUACUUUUUGUUUUGGUUCAUGUACCAUCACAACAUCUUUACUAGGCAACAGAGGAUUGAGCAUCA
B14: chr2:125083379:125083380:+_ENSMUSG00000027203_ENSMUST00000082122|mus_mus|FALSE|FALSE (ssRNA)
RNA: GGGAGUUCUACAGUCCGACGAUCUUAAAAAAAAUUACAAAUGAUACAGCAAUUAUGAUCAAAAACAGUUUUUGGAAGGCUAUAAUUUAAAUAAUACAACAACAACAAAAAAUCUAACUGUACCCUGGGUUUUACCAAGUCUGCCAACAGAGGAUUGAGCAUCA
B15: chr8:13019523:13019524:+_ENSMUSG00000031442_ENSMUST00000123811|mus_mus|FALSE|FALSE (ssRNA)
RNA: GGGAGUUCUACAGUCCGACGAUCUUAAAGUUUUGAGGCCAGAGUACCACAAAAAAUGGCCAUGGGGUUAAUCCCUGUUUAAAAAAAAUCAAAAACUUAUAAAAGACGAGAGUCCCUUGACCCCCCCUUAGGCUGUUGGUAGCACAACAGAGGAUUGAGCAUCA
B16: chr2:125083379:125083380:+_ENSMUSG00000027203_ENSMUST00000082122|mus_mus|motif|central (ssRNA)
RNA: B14 RNA with U80G, A81G
B17: 2747543_2750058_4223_CDS_ENSG00000101596_ENST00000320876|human|control|control (ssRNA)
RNA: GGGAGUUCUACAGUCCGACGAUCUUGGUUUGAAGGCAUGAGCUUUAAAUUGCUAGCUUUUGUAAGACUUAUUUUAACAUGUUGUACCGGUGCUGGAUUAUCCCACUGAUCACAAAGUUGAACAAUAAUAGGGUUCUGUAAAUCCAACAGAGGAUUGAGCAUCA
B18: chr8:90938390:90938391:+_ENSG00000164823_ENST00000451899|hu_hu|motif|central (ssRNA)
RNA: GGGAGUUCUACAGUCCGACGAUCAAGAAUAUGAAGUACCUGUCAAGGUUUCAACGAUAAAAAUAUUUUUUAAAAGACCCGGUUUGGUAAUAAAUUAGAUUUAUACAAUUGAUAAUUUCAAAAUAAAUAAAAUCUGAGUUGUAACAACAGAGGAUUGAGCAUCA
B19: chr2:44571030:44571031:-_ENSG00000138078_ENST00000409411|hu_hu|FALSE|FALSE (ssRNA)
RNA: GGGAGUUCUACAGUCCGACGAUCUCUUAUCUUGGCAGCCACAUAUUUUUCAUCUGGAGCAACUCUGAUACAAUCAAUGAAGGGCUGGUCUAACUUAAGUUCCUCCAAAUUGAAUAAAACUUCAUAAUUAUCAUUGUCUGCUUCCAACAGAGGAUUGAGCAUCA
B20: 5810229_5811228_1359_CDS_ENSG00000099219_ENST00000339450|human|control|control (ssRNA)
RNA: GGGAGUUCUACAGUCCGACGAUCAGUCUUAUGUUUGGGCUGCAAAAAUUUUUUGCCCAGGUACAAAACAACACCCAUUACCACCAUGUAGUUUAUGAUUGAGCCAAUACGAGAGGGGUAGGCAAUGACAAACAGGCCCAGCACCAACAGAGGAUUGAGCAUCA
B21: chrX:101157612:101157613:-_ENSMUSG00000056537_ENSMUST00000070705|mus_mus|motif|central (ssRNA)
RNA: GGGAGUUCUACAGUCCGACGAUCAAAUUAUCAGUAACAGGUUAGCAAUUCAUCUGGUACCGAAAUCAAAUGUUUAAGUCCGGAAAUGUUGUUUUUAAAAUAUUCUUUCCAUCCUGAAAGAGAAACUAGAGAAAAGGCAUGAUACAACAGAGGAUUGAGCAUCA
B22: chr8:90938390:90938391:+_ENSG00000164823_ENST00000451899|hu_hu|FALSE|FALSE (ssRNA)
RNA: B18 RNA with G80U, G81A

What follows are binders tested against T1, UNK ZnF1-3 (assay: nsRBNS (natural sequence RNA bind-n-seq); RBNS binding buffer (assumed for nsRBNS): 25 mM Tris pH 7.5, 150 mM KCl, 3 mM MgCl2, 0.01% Triton X-100, 500 ug/ml BSA, 20 U/ml SUPERase-In, 4 C; UNK is unkempt and MSI1 is Musashi-1; names of the RNAs are library labels; protein concentration not given here; high values mean tight binding).

| Binder | binding signal [enrichment R] |
| --- | --- |
| B1 | 0.899 |
| B2 | 1.36 |
| B3 | 1.58 |
| B4 | 0.761 |
| B5 | 1.55 |
| B6 | 1.85 |
| B7 | 0.366 |
| B8 | 0.729 |
| B9 | 0.51 |
| B10 | 0.468 |
| B11 | 0.6 |
| B12 | 0.618 |
| B13 | 1.02 |
| B14 | 4.2 |
| B15 | 4.16 |
| B16 | 4.51 |
| B17 | 1.18 |
| B18 | 6.04 |
| B19 | 1 |
| B20 | 1.77 |
| B21 | 1.32 |
| B22 | 2.3 |
